PubChem BioAssay (EPA / NIEHS)
Values joined by “and” are separate entries in the source; they are usually repeats but may differ in a detail not shown here. Identical values can stand only once. Inconclusive results are not listed. Some compounds were tested as several samples or in several runs, with calls that do not always agree. Active and inactive are the calls of the source. How the source made its calls, unless noted: active means hit-call score of the fitted dose curve at least 0.9, where 1 is the maximum; inactive means score below 0.9.

Columns and labels:
[1] = molecular target: Nuclear respiratory factor 1 (Homo sapiens) (UniProt Q16656); assay: ATG_NRF1_CIS: Attagene CIS-FACTORIAL HepG2 Assay for human Nuclear Respiratory Factor 1 (NRF1) Orphan Gene (AID 2282987); settings: HepG2 NRF1 cis-element reporter, Attagene multiplex; actives raise or lower the signal
Sequence of Nuclear respiratory factor 1 (Homo sapiens) (Q16656 whole entry, looked up): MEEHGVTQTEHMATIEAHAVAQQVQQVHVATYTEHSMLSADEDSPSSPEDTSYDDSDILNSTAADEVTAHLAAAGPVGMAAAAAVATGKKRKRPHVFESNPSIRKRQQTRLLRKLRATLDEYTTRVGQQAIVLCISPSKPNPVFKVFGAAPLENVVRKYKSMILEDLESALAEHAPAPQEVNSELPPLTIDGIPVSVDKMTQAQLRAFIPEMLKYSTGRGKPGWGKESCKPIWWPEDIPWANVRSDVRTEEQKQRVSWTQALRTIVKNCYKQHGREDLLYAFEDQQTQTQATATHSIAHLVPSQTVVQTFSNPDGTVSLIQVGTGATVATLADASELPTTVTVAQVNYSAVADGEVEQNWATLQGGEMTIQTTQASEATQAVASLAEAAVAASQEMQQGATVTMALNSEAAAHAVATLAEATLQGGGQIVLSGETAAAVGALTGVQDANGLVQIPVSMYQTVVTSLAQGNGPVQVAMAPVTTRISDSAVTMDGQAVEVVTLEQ
How it was run: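 Measured: fluorescent reporter-specific RT-PCR products from transfected HepG2 cells, separated by capillary electrophoresis. Exposure lasted 24 h. Analysis used bidirectional curve fitting with DMSO as negative control.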

[2] = ATG_NFI_CIS: Attagene CIS-FACTORIAL HepG2 Assay for human Nuclear Factor I (NFI) (AID 2282989); settings: HepG2 cis-regulatory reporter, NFI response element transcription; actives raise or lower the signal
How it was run: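 After transient transfection of HepG2 with cis-promoter reporter constructs and 24 h dosing, RNA is reverse-transcribed, amplified, 6-FAM end-labelled and HpaI-digested before capillary analysis. Bidirectional curve fitting against DMSO.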

[3] = molecular target: Myc proto-oncogene protein (Homo sapiens) (UniProt P01106); assay: ATG_Myc_CIS: Attagene CIS-FACTORIAL HepG2 Assay for human Myelocytomatosis (Myc) Proto-Oncogene Transcription Factor (AID 2282990); settings: HepG2, Attagene cis-reporter transcription factor activity; actives raise or lower the signal
Sequence of Myc proto-oncogene protein (Homo sapiens) (P01106 whole entry, looked up): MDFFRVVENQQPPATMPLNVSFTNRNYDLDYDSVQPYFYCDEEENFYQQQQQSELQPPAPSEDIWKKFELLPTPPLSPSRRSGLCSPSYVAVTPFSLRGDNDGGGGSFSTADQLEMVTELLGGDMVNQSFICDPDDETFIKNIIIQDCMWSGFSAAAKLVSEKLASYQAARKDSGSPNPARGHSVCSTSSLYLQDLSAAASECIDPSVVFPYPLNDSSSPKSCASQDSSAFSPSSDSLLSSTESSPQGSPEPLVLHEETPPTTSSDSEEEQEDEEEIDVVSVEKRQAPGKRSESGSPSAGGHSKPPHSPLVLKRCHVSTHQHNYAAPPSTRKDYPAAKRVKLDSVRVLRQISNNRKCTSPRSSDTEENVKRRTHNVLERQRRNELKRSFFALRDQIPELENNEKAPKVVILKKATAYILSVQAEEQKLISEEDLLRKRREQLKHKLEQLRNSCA
How it was run: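 Multiplexed cis-reporter transcription in HepG2 cells after 24 h chemical treatment. Reporter mRNA measured by RT-PCR and capillary electrophoresis fluorescence; activity fitted bidirectionally against DMSO control.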

[4] = ATG_NF_kB_CIS: Attagene CIS-FACTORIAL HepG2 Assay for human Nuclear Factor Kappa B (NF-kB) (AID 2282991); settings: HepG2 Attagene cis-factorial NF-kB reporter mRNA; actives raise or lower the signal
How it was run: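 Fluorescence of labelled RT-PCR products separated by capillary electrophoresis gives reporter mRNA levels from transfected HepG2 cells exposed 24 h; values are fitted in both directions relative to DMSO.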

[5] = ATG_NRF2_ARE_CIS: Attagene CIS-FACTORIAL HepG2 Assay for human Nuclear Factor Erythroid 2 Related Factor 2 (NFR2) response to Antioxidant Response Elements (ARE) (AID 2282992); settings: HepG2 Attagene ARE/NRF2 reporter, transcription factor activity; actives raise or lower the signal
How it was run: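 Transient MRTU transfection of HepG2; 24 h compound exposure; TriZol RNA, RT with oligo(dT), PCR, 6-FAM primer extension, HpaI cut, CE. Bidirectional fit vs DMSO.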

[6] = ATG_Oct_MLP_CIS: Attagene CIS-FACTORIAL HepG2 Assay for human Octamer-Binding Transcription Factor (Oct) (AID 2282993); settings: HepG2 Attagene cis-factorial Oct reporter, mRNA; actives raise or lower the signal
How it was run: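 Cells of the HepG2 line express promoter-controlled reporter sequences whose mRNA levels, after 24 h treatment, are measured by RT-PCR and capillary electrophoresis. Increases and decreases are scored relative to DMSO.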

[7] = molecular target: Cellular tumor antigen p53 (Homo sapiens) (UniProt P04637); assay: ATG_p53_CIS: Attagene CIS-FACTORIAL HepG2 Assay for human p53 Transcription Factor (AID 2282994); settings: HepG2 p53 cis-element reporter, Attagene mRNA; actives raise or lower the signal
Sequence of Cellular tumor antigen p53 (Homo sapiens) (P04637 whole entry, looked up): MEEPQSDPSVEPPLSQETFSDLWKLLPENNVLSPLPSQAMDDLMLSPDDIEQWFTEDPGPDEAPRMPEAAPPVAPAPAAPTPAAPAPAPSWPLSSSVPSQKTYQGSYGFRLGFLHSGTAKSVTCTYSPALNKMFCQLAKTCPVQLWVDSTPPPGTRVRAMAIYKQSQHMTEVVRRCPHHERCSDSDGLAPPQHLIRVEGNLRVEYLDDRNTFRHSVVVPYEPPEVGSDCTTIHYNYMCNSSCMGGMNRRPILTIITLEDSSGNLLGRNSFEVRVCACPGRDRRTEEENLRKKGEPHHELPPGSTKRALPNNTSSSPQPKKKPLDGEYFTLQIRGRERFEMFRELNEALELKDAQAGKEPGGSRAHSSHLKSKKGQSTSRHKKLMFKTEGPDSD
How it was run: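 HepG2, transient MRTU transfection (cis promoter elements, endogenous TFs); 24 h dosing; RNA isolation, RT-PCR, 6-FAM primer extension, HpaI digest, CE fluorescence; bidirectional fit vs DMSO.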

[8] = BSK_3C_TissueFactor: BioMAP Diversity Plus: 3C Assay for Tissue Factor Biomarker Activity (AID 2282997); settings: BioMAP 3C HUVEC, tissue factor biomarker readout; actives raise or lower the signal
How it was run: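 Values derive from bidirectional curve fitting against DMSO of Tissue Factor ELISA signals, taken 24 h after dosing primary human umbilical vein endothelial cells.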

[9] = BSK_3C_uPAR: BioMAP Diversity Plus: 3C Assay for Urokinase-type plasminogen activator receptor (uPAR) Biomarker Activity (AID 2282998); settings: BioMAP 3C HUVEC, uPAR biomarker ELISA; actives raise or lower the signal
How it was run: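 Endothelial primary cells of human umbilical vein origin received test chemical; 24 h later uPAR was assayed by ELISA. Fitting was bidirectional, DMSO as negative control.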

[10] = BSK_3C_VCAM1: BioMAP Diversity Plus: 3C Assay for Vascular cell adhesion molecule 1 (VCAM1) Biomarker Activity (AID 2282999); settings: BioMAP 3C HUVEC, VCAM1 ELISA, cytokine-stimulated; actives raise or lower the signal
How it was run: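 Human umbilical vein endothelial cells were dosed with compound for 24 h, after which cell-surface VCAM-1 was quantified by ELISA. Bidirectional curve fitting used DMSO as negative control and activity baseline.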

[11] = BSK_4H_Eotaxin3: BioMAP Diversity Plus: 4H Assay for Eotaxin 3 Biomarker Activity (AID 2283000); settings: primary human endothelial cells (HUVEC); actives raise or lower the signal
How it was run: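 Endothelial primary cells (human umbilical vein) exposed to compound for 24 h. ELISA detection of Eotaxin-3.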

[12] = molecular target: human Peroxisome Proliferator-activated Receptor alpha (PPARa), PPARA (gene 5465) (UniProt Q07869); assay: ATG_PPARa_TRANS: Attagene TRANS-FACTORIAL HepG2 Assay for human Peroxisome Proliferator-activated Receptor alpha (PPARa) (AID 2283001; active means hit-call score of the fitted dose curve at least 0.9, where 1 is the maximum;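 on AC50: potency for gain of reporter signal over DMSO so agonist or activator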)
Sequence of human Peroxisome Proliferator-activated Receptor alpha (PPARa), PPARA (gene 5465) (Q07869 whole entry, looked up, the tested form may be a part): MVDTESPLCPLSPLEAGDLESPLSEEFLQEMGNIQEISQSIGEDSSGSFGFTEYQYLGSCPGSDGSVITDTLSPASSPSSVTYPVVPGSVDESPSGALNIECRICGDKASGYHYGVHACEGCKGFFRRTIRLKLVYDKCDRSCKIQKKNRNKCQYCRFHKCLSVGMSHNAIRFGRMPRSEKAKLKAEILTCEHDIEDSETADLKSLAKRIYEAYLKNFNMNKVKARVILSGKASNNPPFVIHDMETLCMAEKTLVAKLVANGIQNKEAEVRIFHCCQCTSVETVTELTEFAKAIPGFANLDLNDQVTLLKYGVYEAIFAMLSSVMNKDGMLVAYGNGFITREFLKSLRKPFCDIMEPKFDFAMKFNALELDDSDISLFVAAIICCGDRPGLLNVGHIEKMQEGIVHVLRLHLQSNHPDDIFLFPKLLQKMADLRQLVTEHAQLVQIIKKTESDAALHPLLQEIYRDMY
How it was run: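 HepG2 cells transiently transfected with multiplexed GAL4-UAS reporter units and chimeric NR-Gal4 constructs were dosed for 24 h. Reporter mRNA was measured by RT-PCR with fluorescent labelling and capillary electrophoresis; gain of signal fitted against DMSO.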

[13] = read-out: Intercellular Adhesion Molecule 1 (ICAM1), ICAM1 (gene 3383); assay: BSK_3C_ICAM1: BioMAP Diversity Plus: 3C Assay for Intercellular Adhesion Molecule 1 (ICAM1) Biomarker Activity (AID 2283003); settings: primary human endothelial cells (HUVEC); actives raise or lower the signal
How it was run: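 Human vascular endothelial primary cells, 3C conditions, 24 h treatment. ICAM-1 by ELISA.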

[14] = molecular target: human Retinoic Acid Receptor beta (RARb), RARB (gene 5915) (UniProt P10826); assay: ATG_RARb_TRANS: Attagene TRANS-FACTORIAL HepG2 Assay for human Retinoic Acid Receptor beta (AID 2283004; active means hit-call score of the fitted dose curve at least 0.9, where 1 is the maximum)
Sequence of human Retinoic Acid Receptor beta (RARb), RARB (gene 5915) (P10826 whole entry, looked up, the tested form may be a part): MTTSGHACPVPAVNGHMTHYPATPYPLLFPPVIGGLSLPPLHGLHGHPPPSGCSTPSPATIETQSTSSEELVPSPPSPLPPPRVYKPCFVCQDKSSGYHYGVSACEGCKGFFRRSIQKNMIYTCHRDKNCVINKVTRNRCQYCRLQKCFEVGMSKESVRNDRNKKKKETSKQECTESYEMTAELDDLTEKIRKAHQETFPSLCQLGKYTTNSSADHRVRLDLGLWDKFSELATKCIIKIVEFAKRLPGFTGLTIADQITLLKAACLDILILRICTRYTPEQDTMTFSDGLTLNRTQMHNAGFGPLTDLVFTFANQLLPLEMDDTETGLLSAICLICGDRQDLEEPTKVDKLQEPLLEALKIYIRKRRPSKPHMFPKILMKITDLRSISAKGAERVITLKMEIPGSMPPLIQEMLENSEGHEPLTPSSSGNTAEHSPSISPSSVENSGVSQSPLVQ
How it was run: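 HepG2, transient MRTU transfection, NR–Gal4 chimera, 24 h treatment; RT-PCR plus CE fluorescence detection of reporter mRNA; gain of signal vs DMSO.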

[15] = molecular target: Retinoic acid receptor alpha (Homo sapiens) (UniProt P10276); assay: ATG_RARa_TRANS: Attagene TRANS-FACTORIAL HepG2 Assay for human Retinoic Acid Receptor alpha (RARa) (AID 2283005; active means hit-call score of the fitted dose curve at least 0.9, where 1 is the maximum)
Sequence of Retinoic acid receptor alpha (Homo sapiens) (P10276 whole entry, looked up, the tested form may be a part): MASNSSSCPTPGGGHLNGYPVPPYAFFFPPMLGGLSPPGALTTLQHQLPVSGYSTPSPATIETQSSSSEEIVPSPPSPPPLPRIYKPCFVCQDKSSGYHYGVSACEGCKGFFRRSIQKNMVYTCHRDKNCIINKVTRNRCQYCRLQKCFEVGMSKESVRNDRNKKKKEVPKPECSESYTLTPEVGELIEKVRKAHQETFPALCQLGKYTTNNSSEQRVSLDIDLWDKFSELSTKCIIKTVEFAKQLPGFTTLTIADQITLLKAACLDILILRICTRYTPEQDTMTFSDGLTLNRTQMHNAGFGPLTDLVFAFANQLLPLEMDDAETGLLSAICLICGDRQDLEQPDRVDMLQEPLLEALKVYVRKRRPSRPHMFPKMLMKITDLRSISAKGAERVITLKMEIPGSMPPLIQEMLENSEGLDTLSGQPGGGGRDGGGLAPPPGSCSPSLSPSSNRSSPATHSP
How it was run: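 HepG2 cells transiently transfected with multiple reporter units expressing chimeric RARα-GAL4 fusion, with GAL4-UAS-driven reporters. After 24 h compound exposure, reporter mRNA induction quantified by RT-PCR and capillary electrophoresis with fluorescent labeling; gain-of-signal fitted relative to DMSO control.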

[16] = BSK_3C_Proliferation: Cell Proliferation Assessment in the BioMAP Diversity Plus: 3C Assay (AID 2283006); settings: primary human endothelial cells (HUVEC);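 on AC50: potency may reflect either rise or fall in cell number versus DMSO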
How it was run: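 Proliferation of human vascular endothelial primary cells after 48 h dosing, quantified as SRB-stained protein at 560 nm relative to DMSO.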

[17] = molecular target: Peroxisome proliferator-activated receptor gamma (Homo sapiens) (UniProt P37231); assay: ATG_PPARg_TRANS: Attagene TRANS-FACTORIAL HepG2 Assay for human Peroxisome Proliferator-activated Receptor-gamma (PPARg) (AID 2283007; active means hit-call score of the fitted dose curve at least 0.9, where 1 is the maximum)
Sequence of Peroxisome proliferator-activated receptor gamma (Homo sapiens) (P37231 whole entry, looked up): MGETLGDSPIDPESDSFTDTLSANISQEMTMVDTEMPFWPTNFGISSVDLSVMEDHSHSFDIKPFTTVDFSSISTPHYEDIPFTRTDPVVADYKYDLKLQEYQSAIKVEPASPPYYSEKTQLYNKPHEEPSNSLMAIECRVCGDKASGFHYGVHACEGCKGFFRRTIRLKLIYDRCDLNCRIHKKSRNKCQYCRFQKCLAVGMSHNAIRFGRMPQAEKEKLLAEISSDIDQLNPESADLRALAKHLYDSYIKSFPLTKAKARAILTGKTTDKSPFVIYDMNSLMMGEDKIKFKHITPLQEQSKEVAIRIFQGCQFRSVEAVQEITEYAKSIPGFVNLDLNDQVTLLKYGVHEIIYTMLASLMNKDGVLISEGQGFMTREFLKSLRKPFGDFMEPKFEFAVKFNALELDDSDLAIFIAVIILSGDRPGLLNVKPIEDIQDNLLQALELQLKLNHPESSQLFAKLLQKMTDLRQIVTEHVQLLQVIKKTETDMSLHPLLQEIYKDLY
How it was run: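 Twenty-four hours after chemical dosing of transiently transfected HepG2 cells, isolated RNA was converted to cDNA, reporter sequences amplified and 6-FAM-labelled, then HpaI-digested and analysed by capillary electrophoresis. Signal increase against DMSO was fitted.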

[18] = molecular target: Nuclear receptor subfamily 1 group I member 2 (Homo sapiens) (UniProt O75469); assay: ATG_PXR_TRANS: Attagene TRANS-FACTORIAL HepG2 Assay for human Pregnane X Receptor (PXR) (AID 2283008; active means hit-call score of the fitted dose curve at least 0.9, where 1 is the maximum)
Sequence of Nuclear receptor subfamily 1 group I member 2 (Homo sapiens) (O75469 whole entry, looked up, the tested form may be a part): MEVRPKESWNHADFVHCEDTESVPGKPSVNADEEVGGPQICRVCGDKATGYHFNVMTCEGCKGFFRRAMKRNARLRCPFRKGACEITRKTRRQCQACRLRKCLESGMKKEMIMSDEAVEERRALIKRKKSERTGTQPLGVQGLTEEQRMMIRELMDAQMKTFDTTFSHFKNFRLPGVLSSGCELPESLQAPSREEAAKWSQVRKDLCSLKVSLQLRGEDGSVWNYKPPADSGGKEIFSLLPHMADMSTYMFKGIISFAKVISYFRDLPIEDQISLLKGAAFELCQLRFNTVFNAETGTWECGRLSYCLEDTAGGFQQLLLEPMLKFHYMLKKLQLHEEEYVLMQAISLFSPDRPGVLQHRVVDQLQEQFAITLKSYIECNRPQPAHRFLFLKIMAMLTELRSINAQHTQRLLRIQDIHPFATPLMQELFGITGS
How it was run: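 Read-out is fluorescence of labelled reporter cDNA fragments separated by capillary electrophoresis after RT-PCR and HpaI digestion. Source: HepG2 cells carrying PXR-GAL4/UAS reporter constructs, treated 24 h; activity fitted upward relative to DMSO.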

[19] = molecular target: human Retinoic Acid Receptor gamma (RARg), RARG (gene 5916) (UniProt P13631); assay: ATG_RARg_TRANS: Attagene TRANS-FACTORIAL HepG2 Assay for human Retinoic Acid Receptor gamma (RARg) (AID 2283009; active means hit-call score of the fitted dose curve at least 0.9, where 1 is the maximum)
Sequence of human Retinoic Acid Receptor gamma (RARg), RARG (gene 5916) (P13631 whole entry, looked up, the tested form may be a part): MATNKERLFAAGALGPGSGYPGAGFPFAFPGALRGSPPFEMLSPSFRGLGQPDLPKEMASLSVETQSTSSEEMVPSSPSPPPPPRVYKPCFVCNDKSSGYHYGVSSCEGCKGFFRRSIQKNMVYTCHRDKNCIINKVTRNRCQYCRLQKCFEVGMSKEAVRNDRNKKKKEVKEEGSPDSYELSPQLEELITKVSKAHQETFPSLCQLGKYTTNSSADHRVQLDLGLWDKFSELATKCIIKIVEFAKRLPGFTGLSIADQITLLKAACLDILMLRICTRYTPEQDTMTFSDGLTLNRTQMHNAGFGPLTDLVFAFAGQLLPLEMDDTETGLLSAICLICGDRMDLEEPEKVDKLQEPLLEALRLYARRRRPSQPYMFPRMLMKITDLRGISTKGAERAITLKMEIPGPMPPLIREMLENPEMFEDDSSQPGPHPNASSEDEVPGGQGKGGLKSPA
How it was run: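 HepG2, RARg-GAL4 TRANS system, 24 h exposure; reporter mRNA by RT-PCR + CE fluorescence; increase over DMSO.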

[20] = molecular target: human Peroxisome Proliferator-activated Receptor delta (PPARd), PPARD (gene 5467) (UniProt Q03181); assay: ATG_PPARd_TRANS: Attagene TRANS-FACTORIAL HepG2 Assay for human Peroxisome Proliferator-activated Receptor delta (PPARd) (AID 2283002; active means hit-call score of the fitted dose curve at least 0.9, where 1 is the maximum)
Sequence of human Peroxisome Proliferator-activated Receptor delta (PPARd), PPARD (gene 5467) (Q03181 whole entry, looked up, the tested form may be a part): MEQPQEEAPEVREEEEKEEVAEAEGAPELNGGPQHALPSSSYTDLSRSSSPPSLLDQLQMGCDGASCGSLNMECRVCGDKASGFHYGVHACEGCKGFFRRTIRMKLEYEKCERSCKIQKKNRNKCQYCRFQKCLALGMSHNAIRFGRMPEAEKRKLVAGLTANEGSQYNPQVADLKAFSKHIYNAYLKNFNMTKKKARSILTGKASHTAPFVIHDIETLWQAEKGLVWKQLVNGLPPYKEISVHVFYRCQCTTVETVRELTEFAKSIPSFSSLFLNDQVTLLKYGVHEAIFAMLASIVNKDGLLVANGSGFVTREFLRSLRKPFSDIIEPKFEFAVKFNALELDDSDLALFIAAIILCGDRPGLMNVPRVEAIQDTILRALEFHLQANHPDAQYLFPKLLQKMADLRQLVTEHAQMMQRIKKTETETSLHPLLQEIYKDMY
How it was run: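 Multiplexed trans-activation format: HepG2 liver cells expressing exogenous NR-Gal4 chimeras and GAL4-UAS reporters were exposed for 24 h. Reporter mRNA was detected by RT-PCR with capillary electrophoresis fluorescence; activity fitted as gain of signal relative to DMSO.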

Measured: AC50

NC(=O)C(F)(F)C(F)(F)C(F)(F)C(F)(F)C(F)(F)C(F)(F)C(F)(F)F
active: [12] 86.9 µM
not listed: [20]
inactive: all other assays above

O=C1C=CC(=O)N1c1ccc(Cc2ccc(N3C(=O)C=CC3=O)cc2)cc1
inactive: [2] | [3] | [6] | [7] | [12] | [15] | [17] | [18]
active: [1] 60.1 µM | [4] 11.2 µM | [5] 33.4 µM | [8] 5.47 µM | [9] 5.81 µM | [10] 7.45 µM | [11] 6.05 µM | [13] 9.7 µM | [16] 3.52 µM

C=CC(=O)OCCC(F)(F)C(F)(F)C(F)(F)C(F)(F)F
active: [5] 98.8 µM | [8] 22.2 µM and 26.3 µM | [10] 16.6 µM and 15.6 µM | [16] 30 µM and 32.6 µM
not listed: [14] | [15] | [19]
inactive: all other assays above

OCC(F)(F)C(F)(F)C(F)(F)CO
not listed: [14] | [15] | [17] | [18] | [19]
inactive: all other assays above

C=CC(=O)OCC(F)(F)C(F)(F)C(F)(F)C(F)(F)C(F)(F)C(F)(F)C(F)(F)C(F)F
active: [4] 80.2 µM | [5] 58.2 µM | [16] 20.8 µM and 24.1 µM | [17] 37.6 µM
not listed: [14] | [15] | [19]
inactive: all other assays above

OCC(O)CC(F)(F)C(F)(F)C(F)(F)C(F)(F)C(F)(F)C(F)(F)C(F)(F)C(F)(F)F (stereo not drawn)
inactive: all assays above

CCN(CCO)S(=O)(=O)C(F)(F)C(F)(F)C(F)(F)C(F)(F)C(F)(F)C(F)(F)C(F)(F)C(F)(F)F
active: [5] 110 µM | [6] 15.4 µM | [8] 55.1 µM and 9.9 µM | [9] 8.1 µM | [11] 20.9 µM and 43.5 µM | [13] 50.8 µM and 9.21 µM | [16] 8.37 µM and 10.7 µM
inactive: [1] | [2] | [3] | [4] | [7] | [9] | [10] | [12] | [17] | [18] | [19]
